# Assay results published in PubChem BioAssay AID1578 (Sanford-Burnham Center for Chemical Genomics, 2009).
# In all, about 290,000 compounds went through this assay and about 3,000 (1%) were called active. What follows is part of a selection rich in actives, with near analogues and random picks from the rest. Values without a mark were called inactive. No stated cut-off is given here; in the data, active means inhibition mostly above about 36% (no sharp cut-off); inactive means mostly below about 34%.
# Experiment: inhibition of NOD1-driven NF-kB reporter – cell-based, luminescence, uHTS, primary screen (AID 1578);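 further: HEK-293T reporter cells stimulated with the NOD1 agonist gamma-tri-DAP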
# Details: NOD1-driven NF-kB luciferase reporter cells, at 4 µM, hits give high values
row,SMILES,inhibition
1,Cc1cc(C)cc(NCc2ccncc2)c1,-8.1%
2,Cc1ccc(N=Cc2nc(-c3ccc(C)cc3)oc2O)cc1,21.9%
3,COc1ccc(N/N=C(/N=Nc2nc(C)cc(=O)[nH]2)c2ccccc2)cc1,11.2%
4,Cc1cc(=O)oc(C)c1C(=O)OCC(=O)c1ccc(Cl)cc1,79.2% (active)
5,Cc1ccc(S(=O)(=O)c2cc3c(=O)n4ccccc4nc3n(C)c2=N)cc1C,-7.1%
6,Cc1cc(SCC(=O)c2cccs2)n2nc(C)c(-c3ccccc3)c2n1,20.3%
7,COc1ccc(CCNC(=O)Cn2c(=O)n(-c3cc(F)ccc3F)c(=O)c3sccc32)cc1OC,-47.6%
8,CCOC(=O)c1cnc2nc(NCc3ccc(OC)c(OC)c3)[nH]n2c1=O,-26.1%
9,C/C(=N\Nc1ccc(S(=O)(=O)Nc2ccccc2)cc1[N+](=O)[O-])c1ccncc1,34.7%
10,CSC1=NSC2=NC(=O)/C(=C\c3cccs3)C(=N)N12,-30%
11,Cc1ccc(S(=O)(=O)NCc2ccc(C(=O)N3CCCC3)cc2)cc1,-46%
12,COC(=O)C1CCN(Cc2cn(-c3ccccc3)nc2-c2ccc3c(c2)OCO3)CC1,-55.9%
13,COc1ccc(C(=O)C[n+]2ccc(N)c(C)c2C)cc1,59.4% (active)
14,O=C(/C=C/c1cccnc1)/C=C/c1cccnc1,49.7% (active)
15,O=C(NC1=C(NC2CCS(=O)(=O)C2)C(=O)c2ccccc2C1=O)c1ccccc1 (centres undefined),104% (active)
16,N#CC(c1ccc(Cl)cc1)c1ccc2c(C(F)(F)F)cc(C(F)(F)F)nc2n1 (centres undefined),39.5%
17,CCOC(=O)c1nn(-c2ccccc2)c2nnc(Cc3ccccc3)c(=O)n12,45.2%
18,O=C(CCN1C(=O)c2ccccc2C1=O)N1CCOCC1,-25.4%
19,COc1ccc2[nH]c3c(c2c1)CC(C)NC3=O (centres undefined),87% (active)
20,COc1ccc(NC(=O)CN(C)C(=O)c2ccc(-c3cccc(C(F)(F)F)c3)o2)cc1,-14.7%
21,CCc1ccc(NC(=S)N2CCN(S(=O)(=O)c3ccccc3)CC2)cc1,-13.5%
22,CC(C)c1nc2sc3c(NCc4ccco4)ncnc3c2c2c1COC(C)(C)C2,64% (active)
23,CCOC(=O)c1cccc(NC(=O)Nc2ccc(OCC)cc2)c1,-13.8%
24,COc1ccc(Oc2c(C(F)(F)F)oc3cc(OCC(=O)O)ccc3c2=O)cc1,4.6%

row,SMILES,inhibition
1,CC1c2ccccc2SC(CCCN(C)C)c2ccccc21 (centres undefined),59.5% (active)
2,Nc1c(-c2ccccc2)c(CSc2nc3ccccc3[nH]2)nn1-c1ccc(Cl)cc1,70.5%
3,CS(=O)(=O)c1nc(-c2ccc(Br)cc2)cc(-c2ccccc2)c1C#N,40.6%
4,COc1cccc(CN2CCNC(=O)C2CC(=O)N(C)C2CCCCC2)c1 (centres undefined),-1.2%
5,O=C(NCc1cccnc1)c1ccc(-c2cccc(Cl)c2Cl)o1,40.8% (active)
6,COc1ccc([N+](=O)[O-])cc1NC(=S)Nc1ccccc1,4.9%
7,COc1ccc(C(=O)NC2CC(C)(C)Cc3c2cnn3-c2ccccc2)cc1OC (centres undefined),0.2%
8,CS(=O)(=O)N(CCCC(=O)N1CCCCCC1)c1cccc(Cl)c1,0.2%
9,COc1ccc(OC)c(-c2cc(C(=O)NCCN3CCOCC3)no2)c1,-5.6%
10,COC(=O)c1cc(-c2ccc(F)cc2)n(-c2ccccc2)n1,-3.9%
11,N#C/C(=C(/O)c1ccc2c(c1)OCO2)c1nc2cc(C(F)(F)F)ccc2s1,86.4% (active)
12,COc1ccc(C(CC(=O)O)NC(=O)C2CCCCC2)cc1 (centres undefined),19.1%
13,Cc1ccc(/C=C2/CCc3c([nH]c4ccccc34)C2=O)cc1,-61.5%
14,O=C(C1=C(c2ccccc2)C(=O)c2ccccc2C1=O)c1ccccc1,1.2%
15,COc1ccc2nc(NC3=NC(c4ccccc4)CC(=O)N3)nc(C)c2c1 (centres undefined),-18.7%
16,COc1ccc(CCCC(=O)N/N=C/c2ccccc2OC)cc1,-14.1%
17,COC(CNC(=O)c1cn(C)c2ccc(S(=O)(=O)N(C)C3CCCCC3)cc2c1=O)OC,-18.2%
18,CCOC(=O)C1=C(C)N(c2ccccc2)C(=O)NC1c1cccc([N+](=O)[O-])c1 (centres undefined),-25.4%
19,Cc1ccc(NC(=O)c2cc3ccccc3oc2=O)cc1S(=O)(=O)N(C)C,98.1% (active)
20,Cc1nn(CCCC(=O)NC(C)c2ccccc2)c(=O)c2nn(-c3ccccc3)c(C)c12 (centres undefined),-16.8%
21,O=C(NCCc1ccccc1)C(c1cccs1)N(C(=O)c1csnn1)C1CC1 (centres undefined),-15.8%
22,OCc1nnn(-c2ccccc2)c1CO,-4.1%
23,COc1ccc(C(=O)NCc2nnc(SCC(=O)NCCc3ccccc3)o2)cc1,-16.6%
24,Cc1cccc(NC(=O)CSc2nccn2Cc2ccco2)c1C,-19.3%

row,SMILES,inhibition
1,Cn1cc(CNCc2cn[nH]c2-c2ccc(F)cc2)c(-c2ccc3c(c2)OCCO3)n1,-22.2%
2,COC(=O)c1sc(NC(=S)NC(=O)c2cccc(Br)c2)nc1C,25.2%
3,Cc1oc(-c2ccccc2Cl)nc1CSCC(=O)N1CCCC1,25.8%
4,O=c1c2sc(-c3ccccc3)cc2nc2n1CCC2,-26.3%
5,Nc1nc(SCC(=O)N2CCCCC2)[nH]c(=O)c1NC(=O)c1cccs1,-15.7%
6,COc1ccc(N2C(=O)CC(Sc3nc4c(cc3C#N)CCC4)C2=O)cc1 (centres undefined),-26.6%
7,COc1cc(OC)c2cc(C(=O)N[C@H](C(=O)N3CCC[C@H]3C(=O)O)C(C)C)n(C)c2c1,-17.5%
8,O=C1/C(=C/c2ccc([N+](=O)[O-])cc2)C=C(c2ccccc2)N1c1ccc(O)cc1,28.6%
9,O=C(Nc1ccc2oc(-c3cccnc3)nc2c1)c1ccc(Br)o1,-16.5%
10,OCCN1CCN(c2ncnc3sc(-c4ccccc4)cc23)CC1,-0.1%
11,CC(=O)c1ccccc1N(C(=O)c1ccco1)C(C(=O)NC1CCCC1)c1ccc(C)cc1 (centres undefined),-11.2%
12,O=C(NCc1cccnc1)c1ccc(-c2cc(Cl)ccc2Cl)o1,42.3%
13,O=C(NCCc1ccccc1)c1cccc2c1C(=O)N(C1CCCCC1)C2,-19.5%
14,CC(C)OCCCNC(=O)c1cc(-c2cccnc2)nc2ccccc12,-6.7%
15,CCN(CC)S(=O)(=O)c1ccc(S(=O)(=O)N2CCN(C(=O)c3ccco3)CC2)cc1,-3.5%
16,Fc1ccccc1Sc1ccccc1CNC1=NCCN1,64.4% (active)
17,O=C(Nn1cc(C(=O)Nc2ccccc2F)c2ccccc2c1=O)c1cnccn1,47.1% (active)
18,COc1ccc(C2NC(=O)NC(C)=C2C(=O)OCc2ccc3c(c2)OCO3)cc1OC (centres undefined),15.1%
19,CCC(=O)NC(=S)Nc1cccc(Cl)c1N1CCCC1,55.9% (active)
20,NC(=O)COc1cccc(/C=N/NC(=O)c2ccc(-n3cccc3)cc2)c1,39.2% (active)
21,COc1cc2c(C(=O)NCCN(C)C)cn(CC(C)C)c(=O)c2cc1OC,1.3%
22,Cc1ccc(C(=O)N/N=C\c2ccc([N+](=O)[O-])o2)cn1,13.2%
23,N#Cc1cc2ccccc2nc1SCC(=O)NC1CC1,-32.4%
24,COc1cccc(/C=N/Nc2ncnc(N)c2[N+](=O)[O-])c1OC,53.3%

row,SMILES,inhibition
1,COc1cc2cc(CN(Cc3cccnc3)C(=O)Nc3ccccc3F)c(=O)[nH]c2cc1OC,-29.7%
2,NC(=Nc1ccc(Cl)cc1)c1ccccc1,-49%
3,COc1ccc2c(C)cc(SCC(=O)Nc3cc(C(N)=O)cc(C(N)=O)c3)nc2c1,-7%
4,COCCn1c(SCC(=O)NCC2CCCO2)nc2c(c1=O)SCC2 (centres undefined),-12.5%
5,Cc1cc(OCC(=O)NCCN2CCOCC2)cc(C)c1Cl,84.9% (active)
6,O=C(Nc1cccnc1)Nc1ccccc1Cl,-8.9%
7,Cc1cc(C)c(C(=O)COC(=O)CCNS(=O)(=O)c2c(Cl)cccc2Cl)cc1C,-13.2%
8,O=[N+]([O-])c1ccccc1/C=N/Nc1nnc(-c2ccccc2)c(-c2ccccc2)n1,-36.7%
9,CCN(CC)S(=O)(=O)c1ccc(C(=O)NCCCn2ccnc2)cc1,-65.6%
10,CC(C)On1c(SCC(=O)N(C)C)nc2ccccc2c1=O,-1.8%
11,CCOC(=O)N1CCN=C1SCc1ccc(Cl)c(Cl)c1,-47.1%
12,CCC(c1nnc(SCC(=O)NC23CC4CC(CC(C4)C2)C3)o1)N(C)C (centres undefined),-5.8%
13,CCC(=O)Nc1ccc(N2CCCCC2)cc1,0.2%
14,COc1ccc(/C=C(/NC(=O)c2ccco2)C(=O)N2CCCC2=O)cc1,-22.3%
15,Fc1ccc(NC(=S)NCc2cccnc2)cc1,-21.1%
16,COc1c(C(=O)NC(=S)Nc2nnn(C)n2)cc2ccccc2c1Br,29.6%
17,Cc1ccc(CNc2nc(N)c([N+](=O)[O-])c(NCc3ccccc3)n2)cc1,0.5%
18,CCc1ccc(CNc2ccc3c(c2)ncn3CC)cc1,-16.7%
19,CCOC(=O)CNC(=O)CSc1ncnc2c1cnn2Cc1ccccc1,55.8% (active)
20,COc1ccc(NC(=O)Nc2cccc3ccccc23)c(OC)c1,19.9%
21,O=C(O)c1cccc(COc2ccc3c(c2)CCC3)c1,92.4% (active)
22,CCC(=O)c1ccc(OCC(=O)NC2(C#N)CCCCC2)cc1,-14.9%
